# Results: the supplement of paper PMC11219838
# Unmarked numbers belong to inactive results.
# Test system: Caenorhabditis elegans L1 (N2)
# Test: survival and reproduction score of C. elegans L1 (0: 0-10 living worms, 1: 11-20, 2: 21-50, 3: >50, 4: overgrown) (score 0-4); higher = more worms, less nematicidal, active = 1 or less; extreme values may be limits of the assay
# Conditions: 60 µM; 6 days; temperature: 20 °C
# Summary of the method: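 In liquid NGM with E. coli HB101, approximately 20 synchronized C. elegans N2 L1s per 96-well well were exposed to compound at 60 µM final (0.6% v/v DMSO) for 6 days at 20 °C with shaking at 200 rpm in sealed plates. Survival and reproduction were judged under a dissection microscope as an ordinal rating of living worms per well. Ratings went from 0 (0–10 worms) to 4 (overgrown, starved) and were averaged over two biological replicates.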
row,Structure (SMILES),survival and reproduction score
1,Clc1ccccc1-c1noc(-c2cccnc2)n1,4
2,Ic1ccc(-c2nc(-c3cccnc3)no2)cc1,0 (active)
3,Nc1nc(CSc2nnc(-c3ccccc3)o2)cs1,4
4,Cc1ccccc1OCc1nc(-c2ccccc2)no1,4
5,CCOc1ccc(-c2nc(-c3cccnc3)no2)cc1OCC,4
6,Cc1ccc(NC(=O)CSc2nnc(-c3ccc(C(C)(C)C)cc3)o2)c(C)c1,2
7,Cc1ccc(-c2nc(-c3cccc(C(F)(F)F)c3)no2)cc1,3.5
8,CC1Cc2ccccc2N1C(=O)CSc1nnc(-c2ccccc2)o1 (centres undefined),4
9,COc1ccc(-c2noc(-c3cccc(Br)c3)n2)cc1,4
10,c1ccc(-c2noc(C3COc4ccccc4O3)n2)cc1 (centres undefined),0 (active)
11,CC(Oc1ccc(Br)cc1)c1nc(-c2ccncc2)no1 (centres undefined),0 (active)
12,Cc1cc(Br)ccc1OCc1nc(-c2ccncc2)no1,4
13,COc1ccc(-c2nnc(SCc3cccc(C#N)c3)o2)cc1,4
14,Cc1cc(OCc2nc(-c3ccncc3)no2)cc(C)c1Br,4
15,Cc1ccc(OC(C)c2nc(-c3ccc4c(c3)OCO4)no2)cc1C (centres undefined),4
16,Clc1ccc(OCc2nc(-c3cccnc3)no2)c(Cl)c1,4
17,Cc1cc(NC(=O)CSc2nnc(-c3ccc(Cl)cc3Cl)o2)no1,4
18,Cc1nc(CSc2nnc(-c3ccc(Cl)cc3)o2)cs1,4
19,O=C(CSc1nnc(-c2ccccc2Cl)o1)Nc1ccc(Br)cn1,4
20,O=C(CSc1nnc(-c2ccc(Cl)cc2)o1)NC1CCCCC1,4

row,Structure (SMILES),survival and reproduction score
1,CC(C)C(=O)Nc1ccccc1-c1nc(-c2cccnc2)no1,0 (active)
2,Cc1ccc(OCc2nc(-c3ccc4c(c3)OCO4)no2)cc1C,4
3,Brc1ccc(OCc2nc(-c3cccs3)no2)cc1,4
4,COc1ccc(Cl)cc1-c1nc(-c2ccc3c(c2)OCO3)no1,4
5,COc1cccc(-c2noc(COc3cccc(C)c3)n2)c1,4
6,COc1ccc(-c2noc(COc3ccccc3C)n2)cc1,4
7,COc1ccc(-c2nnc(SCC(=O)OCc3ccccc3)o2)cc1,4
8,Cc1ccc(C)c(OCc2nc(-c3cccnc3)no2)c1,4
9,CC(C)C(=O)Nc1ccccc1-c1nc(-c2ccccn2)no1,4
10,O=C(c1ccccc1-c1nc(-c2ccccc2Cl)no1)N1CCCCC1,4
11,Clc1ccccc1CSc1nnc(-c2ccncc2)o1,4
12,Cc1ccc(-c2noc(-c3ccc(C)cc3C)n2)cc1,4
13,CCOc1ccccc1-c1nnc(SCC(=O)c2ccccc2)o1,4
14,COc1ccccc1NC(=O)CSc1nnc(-c2ccccc2)o1,3.5
15,COc1ccccc1-c1nc(-c2ccc(C)cc2)no1,4
16,Cc1cc(NC(=O)CSc2nnc(-c3ccccc3Cl)o2)no1,4
17,COc1ccc(-c2nnc(SCc3c(Cl)cccc3Cl)o2)cc1,4
18,O=C(CSc1nnc(-c2ccc(Cl)cc2)o1)c1ccccc1,4
19,COc1nc(C)ccc1-c1noc(-c2ccccc2Br)n1,4
